# Assay outcomes (PubChem)
# Hits are enriched below; roughly 0.92% of the tested compounds scored in any of these assays.
# WRN helicase inh: WRN helicase (human) inhibition; Q14191; WRN helicase unwinding, fluorescent forked duplex, kinetic; Potency, µM (highest dose often 114 µM), for the others: top-dose activity change, negative = inhibition, usual class: inhibitors; actives 0.46% (n = 360,000); note: nearly all actives have a fitted effect of over 55% in size
#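 Enzyme (20 nM final) and test compound sit together 15 min at room temperature before substrate addition. Substrate is a single-forked duplex oligonucleotide (100 nM) labelled with fluorophore and quencher, with 2 mM ATP; helicase unwinding raises red fluorescence, read kinetically.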
# L3MBTL1 inh: inhibitors of human L3MBTL1; Q9Y468; actives 0.66% (n = 230,000); AlphaScreen L3MBTL1–H3K9me1 peptide binding; Potency, µM (titrated, usually from 57.1 µM), without a hit: top-dose activity, negative = inhibition, most hits filed as inhibitors; AID 485360; note: nearly all actives have a fitted effect of over 60% in size
# Target sequence (Q9Y468 whole entry, looked up): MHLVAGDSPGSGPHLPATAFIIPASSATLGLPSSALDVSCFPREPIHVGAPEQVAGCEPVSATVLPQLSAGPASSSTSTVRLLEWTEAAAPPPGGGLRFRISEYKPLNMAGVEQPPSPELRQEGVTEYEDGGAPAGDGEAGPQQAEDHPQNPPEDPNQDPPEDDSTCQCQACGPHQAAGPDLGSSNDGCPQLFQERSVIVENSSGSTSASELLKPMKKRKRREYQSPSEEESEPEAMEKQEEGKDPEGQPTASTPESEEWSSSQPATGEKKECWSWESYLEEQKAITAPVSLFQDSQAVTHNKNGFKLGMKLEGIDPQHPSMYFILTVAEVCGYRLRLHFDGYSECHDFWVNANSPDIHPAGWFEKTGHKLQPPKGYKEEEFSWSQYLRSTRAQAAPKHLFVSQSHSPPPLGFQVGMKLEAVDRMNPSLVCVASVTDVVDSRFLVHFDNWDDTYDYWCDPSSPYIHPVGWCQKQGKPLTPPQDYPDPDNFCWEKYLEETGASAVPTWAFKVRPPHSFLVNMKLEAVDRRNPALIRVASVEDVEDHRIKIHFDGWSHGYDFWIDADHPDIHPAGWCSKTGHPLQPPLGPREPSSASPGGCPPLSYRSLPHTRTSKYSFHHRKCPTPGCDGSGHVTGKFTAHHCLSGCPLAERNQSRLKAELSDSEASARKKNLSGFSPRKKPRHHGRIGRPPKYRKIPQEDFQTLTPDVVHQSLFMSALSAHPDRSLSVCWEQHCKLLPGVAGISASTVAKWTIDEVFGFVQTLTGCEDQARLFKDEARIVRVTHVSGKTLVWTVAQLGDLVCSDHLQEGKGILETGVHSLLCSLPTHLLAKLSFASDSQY
#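 Displacement of a biotinylated histone H3(1-15) peptide monomethylated at Lys9 (75 nM) from L3MBTL1 (50 nM) was measured by AlphaScreen after a 30 min room-temperature compound incubation; cefsulodin titration served as intraplate control.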
# APE1 inh: blocks human APE1 abasic DNA cleavage. P27695. recombinant APE1, TAMRA/BHQ-2 abasic DNA cleavage fluorescence. Potency, µM (series often up to 65.8 µM), inactives show top-dose activity change, negative = inhibition, actives largely listed as inhibitors. actives 0.35% (n = 350,000). AID 2517;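 note: plate controls were vehicle for no effect and reference inhibitor for full effect; nearly all actives have a fitted effect of over 55% in size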
#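 Compound pre-exposure to 0.75 nM APE1, 15 min at ambient temperature. Reaction initiated with 50 nM TAMRA/BHQ-2 THF substrate, read immediately in kinetic mode, 525 nm excitation, 598 nm emission.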
# BLM helicase inh: blocks DNA unwinding by human BLM helicase | actives 0.2% (n = 350,000) | AID 2528 | P54132 | Potency, µM (top dose mostly 56.1 µM), for inactives: at the highest dose activity change, negative = inhibition, actives largely listed as inhibitors | recombinant BLM DNA unwinding, fluorescence dequenching;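 note: plate controls were vehicle for no effect and no enzyme for full effect; nearly all actives have a fitted effect of over 35% in size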
# RECQ1 inh: blocks DNA unwinding by human RECQ1. P46063. RECQ1 DNA unwinding, red fluorescence kinetic read. Potency, µM (titrated, usually from 57.3 µM), for the others: top-dose activity, negative = inhibition, hits mostly inhibitors. actives 0.54% (n = 240,000);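 note: plate controls were vehicle for no effect and no enzyme for full effect; nearly all actives have a fitted effect of over 30% in size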
#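 50 nM RECQ1T1 preincubated 15 min with compound in Tris pH 8.0 buffer with MgCl2, DTT, Tween-20 and 2.5 ug/ml poly(dI-dC); started with 200 nM TAMRA/BHQ-2 forked duplex and 2 mM ATP. Unwinding read as fluorescence (525/598 nm), two reads 2 h apart.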
# Starred values were filed as active, the others as inactive; i = inactive; ? = inconclusive; nt = no result shown; [ ] = dose if it differs, or a comment. Calls come from the whole dose curve; as a rule, active = well fitted curve in the direction sought with a large enough effect; inconclusive = small, poorly fitted or top-dose-only effect, or another doubt; inactive = no such curve, though single readings can be large; an effect the other way counts as inactive or inconclusive. Unless noted, % is set by controls: 0 for no effect and ±100 for the full control effect; potency is the fitted concentration of half-maximal effect.
SMILES,WRN helicase inh,L3MBTL1 inh,APE1 inh,BLM helicase inh,RECQ1 inh
S=c1[nH]nc(-c2n[nH]c3c2CCC3)n1/N=C/C=C/c1ccco1,?,28µM*,?,-7%,13µM*
CCCCCCc1cc2cc(-c3nnc(-c4ccccc4OC)o3)c(=O)oc2cc1O,45µM*,nt,?,?,i
CC(C)CCOc1ccc(N)cc1,nt,nt,-6%,-7%,-11%
O=C(NN=C1CCCC1)c1cc(O)cc(O)c1,-33%,nt,11µM*,-7%,nt
CCCCN(C(=O)c1cc2c(s1)CCC2)c1c(N)n(CCC)c(=O)[nH]c1=O,?,?,-38%,nt,nt
O=C(O)c1cc(O)c2c(c1)[C@@H]([C@H]1c3cc(C(=O)O)cc(O)c3C(=O)c3c(O[C@@H]4O[C@H](CO)[C@@H](O)[C@H](O)[C@H]4O)cccc31)c1cccc(OC3O[C@H](CO)[C@@H](O)[C@H](O)[C@H]3O)c1C2=O (stereo partly specified),1.1µM*,0.16µM*,0.084µM*,nt,nt
O=C(COc1ccccc1[N+](=O)[O-])N/N=C/c1ccc(O)c([N+](=O)[O-])c1,-12%,-23%,-6%,1%,0%
CC(C)C[C@H](NC(=O)[C@H](Cc1ccccc1)C[C@@H](O)[C@H](Cc1ccccc1)NC(=O)OC(C)(C)C)C(=O)N[C@@H](Cc1ccccc1)C(N)=O,nt,nt,-4%,-1%,-8%
COc1ccc(Nc2nc(Nc3ccc(OC)cc3OC)nc(N3CCOCC3)n2)c(OC)c1,nt,nt,nt,-16%,nt
Oc1ccc(C2Oc3cc(O)cc(O)c3CC2O)cc1 (stereo unspecified),nt,nt,-7%,3%,i
CCCCCC(O)c1ccc([C@H]2CCC(=O)[C@@H]2CCCCCCC(=O)O)cc1 (stereo partly specified),nt,nt,13%,1%,-9%
CCOC(=O)c1c(C)cc(O)c(C=O)c1O,nt,nt,-3%,0%,i
Cc1cc(/C=C\c2ccc3cc(N(C)C)ccc3[n+]2C)c(C)n1-c1ccccc1,?,32µM*,-28%,?,-1%[25.9 µM]
NS(=O)(=O)c1ccc(N/N=C/c2ccc(O)cc2O)c([N+](=O)[O-])c1,?,-20%,7%,-24%,-27%
Cc1cc(C)c2c(c1)NC(C(=O)O)C1CC=CC21 (stereo unspecified),50µM*,5µM*,-17%,-7%,nt
CC(C)(C)OC(=O)C[C@H]1C/C=C\C[C@H](CC(=O)N[C@@H](CO)Cc2ccccc2)C(=O)N[C@H](C(C)(C)C)COC1=O,-3%,2%,13µM*,nt,nt
O=C1N/C(=C/c2cccn2-c2ccccc2)C(=O)N1Cc1ccccc1F,?,1%,1%,-5%,3%
O=[N+]([O-])c1ccc(-c2cc(-c3ccc(Cl)cc3)n[nH]2)cc1,100µM*,-1%,-1%,-18%,i
C=CC1=C2C=C(C3CC3)N(Cc3ccco3)C=C2C(=O)C(C)(OC(=O)c2ccco2)C1=O (stereo unspecified),nt,nt,2%[12.4 µM],-4%[12.4 µM],i[11.5 µM]
CC(C)n1c(=S)[nH]c2c1c(=O)[nH]c(=O)n2C,89µM*,-6%,0%,3%,-7%
Nc1ccc(S(=O)(=O)Nc2nccs2)cc1N=Nc1ccccc1[N+](=O)[O-],25µM*,nt,nt,nt,nt
CC[C@H](C)[C@H](NC(=O)[C@H](Cc1ccc(O)cc1)NC(=O)[C@H](Cc1cnc[nH]1)NC(=O)[C@H](CCCNC(=N)N)NC(=O)[C@H](CC(C)C)NC(=O)[C@H](C)NC(=O)[C@H](CO)NC(=O)[C@H](Cc1ccc(O)cc1)NC(=O)[C@H](Cc1ccc(O)cc1)NC(=O)[C@H](CCCNC(=N)N)NC(=O)[C@H](C)NC(=O)[C@H](CCSC)NC(=O)[C@H](CC(=O)O)NC(=O)[C@H](CCC(=O)O)NC(=O)[C@H](C)NC(=O)[C@@H]1CCCN1C(=O)[C@H](C)NC(=O)[C@H](CC(=O)O)NC(=O)[C@H](CCC(=O)O)NC(=O)CNC(=O)[C@@H]1CCCN1C(=O)[C@H](CC(N)=O)NC(=O)[C@H](CC(=O)O)NC(=O)[C@@H]1CCCN1C(=O)[C@H](CCCCN)NC(=O)[C@H](CO)NC(=O)[C@@H]1CCCN1C(=O)[C@@H](N)Cc1ccc(O)cc1)C(=O)N[C@@H](CC(N)=O)C(=O)N[C@@H](CC(C)C)C(=O)N[C@@H](CC(C)C)C(=O)N[C@H](C(=O)N[C@@H](CCCNC(=N)N)C(=O)N1CCC[C@H]1C(=O)N[C@@H](CCCNC(=N)N)C(=O)N[C@@H](Cc1ccc(O)cc1)C(N)=O)[C@@H](C)O,nt,nt,-2%,-5%,11%
COc1ccccc1N1C(=O)[C@@H]2[C@H](C1=O)[C@H](C(=O)c1ccc(OC(C)=O)cc1)N1N=CC=C[C@@H]21,-23%,-15%,-7%,-4%,0%
COc1ccc(-c2nnc(Nc3ccc(S(=O)(=O)Nc4nccs4)cc3)c3ccccc23)cc1,50µM*,nt,?,?,?
O=C1/C(=C\c2cc(Cl)c(O)c(Cl)c2)SC(=S)N1Cc1ccccc1,11µM*,nt,?,?,nt
c1ccc2c(c1)SCc1c-2[nH]c2ccccc12,nt,nt,-1%,-9%,-12%
CC1(C)S[C@@H]2[C@H](NC(=O)C(N)c3ccccc3)C(=O)N2[C@H]1C(=O)O (stereo partly specified),nt,nt,13µM*,-1%[21.4 µM],-24%[25.9 µM]
O=C1OCC2OC(O)C(O)C(O)C2OC(=O)c2cc(O)c(O)c(O)c2-c2c(O)c(O)c3oc(=O)c4c(c(O)c(O)c5oc(=O)c2c3c54)-c2c1cc(O)c(O)c2O (stereo unspecified),nt,nt,0.035µM*,0.71µM*,0.4µM*
